Reference: article PMC12820563, “FoxP3 forms a head-to-head dimer in vivo and stabilizes its multimerization on adjacent microsatellites”
Over roughly 16,000 sequences, “rpm ratio (pull-down/input)” has its median near 0.94; the highest 2% begin near 1.7. The sample holds the highest values, similar sequences and a random draw of the others, so the mix is not that of the screen.

biological target: T1, MBP-FoxP1dN (Mus musculus, UniProt P58462 326-579); assay: PD-seq (MBP pull-down with sequencing); 20 mM Tris-HCl pH 7.5, 100 mM NaCl, 1.5 mM MgCl2, 0.4 uM protein, 0.1 uM dsDNA library, 30 min, room temperature, amylose pull-down; high values mean tight binding; conditions: protein: recombinant; tags: His6-MBP; chain copies: 2; dsDNA, one strand shown
T1 sequence: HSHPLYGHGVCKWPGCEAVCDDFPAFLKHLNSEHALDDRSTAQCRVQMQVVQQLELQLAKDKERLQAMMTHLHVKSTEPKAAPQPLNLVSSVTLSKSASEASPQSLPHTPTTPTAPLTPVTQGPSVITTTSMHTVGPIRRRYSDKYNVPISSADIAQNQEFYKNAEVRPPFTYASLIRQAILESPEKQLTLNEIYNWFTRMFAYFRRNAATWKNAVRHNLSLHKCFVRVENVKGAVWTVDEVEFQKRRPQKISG
In short: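 A fragment of mouse FoxP3 or FoxP1 without its N-terminus, carrying a His6-MBP tag and produced in E. coli, was combined at 0.4 µM with a 0.1 µM degenerate double-stranded DNA library filled in with Klenow. The mixture sat for 30 min at room temperature in Tris pH 7.5 buffer containing NaCl and MgCl2. Protein–DNA complexes were captured on amylose resin, washed three times, and the DNA was freed with proteinase K, barcoded by PCR and sequenced on Illumina. Binding is expressed as reads-per-million enrichment of pull-down over input, with replicates pooled.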

Sequence | binding signal
GATGATTGTTCTCCCAGCTGATGAATTAACATCATCGAGTAAACAAATTTTCCTAATCTTTCTGTTCAAGCGCCATCTAC | 1.31 RPM ratio (pull-down/input)
GATGATTGTTCTCCCAGCTGATGAATTAATAATCTCGAGTAAACAAATTTTCCTAATCTTTCTGTTCAAGCGCCATCTAC | 1.06 RPM ratio (pull-down/input)
GATGATTGTTCTCCCAGCTGATGAATTACTTCATTCGAGTAAACAAATTTTCCTAATCTTTCTGTTCAAGCGCCATCTAC | 1.11 RPM ratio (pull-down/input)
GATGATTGTTCTCCCAGCTGATGAATTTATTTTTTCGAGTAAACAAATTTTCCTAATCTTTCTGTTCAAGCGCCATCTAC | 1.41 RPM ratio (pull-down/input)
GATGATTGTTCTCCCAGCTGATGAATTCGTTGTATCGAGTAAACAAATTTTCCTAATCTTTCTGTTCAAGCGCCATCTAC | 1.3 RPM ratio (pull-down/input)
GATGATTGTTCTCCCAGCTGATGAATTCTTTTGGTCGAGTAAACAAATTTTCCTAATCTTTCTGTTCAAGCGCCATCTAC | 1 RPM ratio (pull-down/input)
GATGATTGTTCTCCCAGCTGATGAATTAGCACCGTCGAGTAAACAAATTTTCCTAATCTTTCTGTTCAAGCGCCATCTAC | 0.962 RPM ratio (pull-down/input)
GATGATTGTTCTCCCAGCTGATGAATTCATCGCCTCGAGTAAACAAATTTTCCTAATCTTTCTGTTCAAGCGCCATCTAC | 0.873 RPM ratio (pull-down/input)
GATGATTGTTCTCCCAGCTGATGAATTATCCATTTCGAGTAAACAAATTTTCCTAATCTTTCTGTTCAAGCGCCATCTAC | 0.915 RPM ratio (pull-down/input)
GATGATTGTTCTCCCAGCTGATGAATTCCTCCTGTCGAGTAAACAAATTTTCCTAATCTTTCTGTTCAAGCGCCATCTAC | 0.729 RPM ratio (pull-down/input)
GATGATTGTTCTCCCAGCTGATGAATTGATATTGTCGAGTAAACAAATTTTCCTAATCTTTCTGTTCAAGCGCCATCTAC | 2.35 RPM ratio (pull-down/input)
GATGATTGTTCTCCCAGCTGATGAATTAAAAAAATCGAGTAAACAAATTTTCCTAATCTTTCTGTTCAAGCGCCATCTAC | 1.04 RPM ratio (pull-down/input)
GATGATTGTTCTCCCAGCTGATGAATTTGTGTTATCGAGTAAACAAATTTTCCTAATCTTTCTGTTCAAGCGCCATCTAC | 2.08 RPM ratio (pull-down/input)
GATGATTGTTCTCCCAGCTGATGAATTCTAAAGATCGAGTAAACAAATTTTCCTAATCTTTCTGTTCAAGCGCCATCTAC | 0.85 RPM ratio (pull-down/input)
GATGATTGTTCTCCCAGCTGATGAATTGAATTTATCGAGTAAACAAATTTTCCTAATCTTTCTGTTCAAGCGCCATCTAC | 1.05 RPM ratio (pull-down/input)
GATGATTGTTCTCCCAGCTGATGAATTTCTATTATCGAGTAAACAAATTTTCCTAATCTTTCTGTTCAAGCGCCATCTAC | 1.48 RPM ratio (pull-down/input)
GATGATTGTTCTCCCAGCTGATGAATTATTCTTTTCGAGTAAACAAATTTTCCTAATCTTTCTGTTCAAGCGCCATCTAC | 1.17 RPM ratio (pull-down/input)
GATGATTGTTCTCCCAGCTGATGAATTATTTGTGTCGAGTAAACAAATTTTCCTAATCTTTCTGTTCAAGCGCCATCTAC | 2.12 RPM ratio (pull-down/input)
GATGATTGTTCTCCCAGCTGATGAATTCAACTCGTCGAGTAAACAAATTTTCCTAATCTTTCTGTTCAAGCGCCATCTAC | 0.869 RPM ratio (pull-down/input)
GATGATTGTTCTCCCAGCTGATGAATTTTGCATTTCGAGTAAACAAATTTTCCTAATCTTTCTGTTCAAGCGCCATCTAC | 1.29 RPM ratio (pull-down/input)
GATGATTGTTCTCCCAGCTGATGAATTTATATTGTCGAGTAAACAAATTTTCCTAATCTTTCTGTTCAAGCGCCATCTAC | 2.36 RPM ratio (pull-down/input)
GATGATTGTTCTCCCAGCTGATGAATTTGTTGATTCGAGTAAACAAATTTTCCTAATCTTTCTGTTCAAGCGCCATCTAC | 2.39 RPM ratio (pull-down/input)
GATGATTGTTCTCCCAGCTGATGAATTTATTATTTCGAGTAAACAAATTTTCCTAATCTTTCTGTTCAAGCGCCATCTAC | 1.6 RPM ratio (pull-down/input)
GATGATTGTTCTCCCAGCTGATGAATTTTTTTGGTCGAGTAAACAAATTTTCCTAATCTTTCTGTTCAAGCGCCATCTAC | 0.952 RPM ratio (pull-down/input)
